Measured values reported in PubChem BioAssay AID2284377 (EPA ToxCast).
Inconclusive results are not listed. Calls of active or inactive are those of the source. How the source made its calls: active means hit-call score of the fitted dose curve at least 0.9, where 1 is the maximum; inconclusive means response in the unintended direction; inactive means score below 0.9.

molecular target: Estrogen receptor (Homo sapiens) (UniProt P03372); experiment: ERF_TW_NR_COA_hESR1: Eurofins (ERF) Nuclear Receptor (NR) Functional Coactivator Assay for human Estrogen Receptor alpha (ERa) Agonism
Sequence (P03372 whole entry, looked up): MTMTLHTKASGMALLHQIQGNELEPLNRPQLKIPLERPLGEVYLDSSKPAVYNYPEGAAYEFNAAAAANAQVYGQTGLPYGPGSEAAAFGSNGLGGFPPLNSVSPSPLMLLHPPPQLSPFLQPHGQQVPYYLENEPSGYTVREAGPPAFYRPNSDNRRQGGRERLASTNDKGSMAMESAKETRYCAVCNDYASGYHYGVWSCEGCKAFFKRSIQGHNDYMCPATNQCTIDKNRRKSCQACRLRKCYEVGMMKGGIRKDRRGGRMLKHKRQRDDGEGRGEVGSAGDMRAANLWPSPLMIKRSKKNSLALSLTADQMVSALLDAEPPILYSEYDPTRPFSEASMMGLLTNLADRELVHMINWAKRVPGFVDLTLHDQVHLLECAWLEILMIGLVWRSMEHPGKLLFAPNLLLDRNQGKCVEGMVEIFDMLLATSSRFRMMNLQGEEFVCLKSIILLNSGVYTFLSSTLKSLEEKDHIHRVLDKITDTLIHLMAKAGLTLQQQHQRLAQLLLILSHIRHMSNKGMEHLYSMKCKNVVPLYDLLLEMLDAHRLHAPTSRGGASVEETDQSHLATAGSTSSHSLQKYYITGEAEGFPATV
Procedure: ERF_TW_NR_COA_hESR1 is a biochemical, single-readout assay that uses extracted gene-proteins in a cell-free assay. Measurements were taken 0.16 hours after chemical dosing in a 96-well plate. See ERalpha Human Estrogen NHR Functional Agonist Coactivator Assay, Panlabs.ERF_TW_NR_COA_hESR1 is an assay component calculated from the ERF_TW_NR_COA_hESR1 assay. It is designed to measure FRET using a type of binding reporter as detected by fluorescence intensity of estriol with fluorimetry technology.Data from the assay component ERF_TW_NR_COA_hESR1 was analyzed at the assay endpoint, ERF_TW_NR_COA_hESR1, in the positive analysis fitting direction relative to DMSO as the negative control and baseline of activity. Using a type of binding reporter, gain-of-signal activity can be used to understand changes in binding as they relate to gene ESR1. To generalize the intended target to other relatable targets, this assay endpoint is annotated to the nuclear receptor intended target family, where the subfamily is steroid.
Test compound and/or vehicle is incubated with the 7 nM estrogen receptor alpha (ERalpha)-LBD and coactivator peptide for 10 minutes at RT. Determination of the amount of complex formed is read spectrofluorimetrically at 520 nm/490 nm. Test compound-induced increase fluorescence by 50 percent or more (>/=50%) relative to the 1 uM Estriol response indicates possible ERalpha receptor agonist activity.

AC50, active:
OCCCC(F)(F)C(F)(F)C(F)(F)C(F)(F)C(F)(F)C(F)(F)C(F)(F)F 43.3 µM, FC(F)(I)C(F)(F)C(F)(F)C(F)(F)C(F)(F)C(F)(F)I 7.81 µM, OCC(F)(F)C(F)(F)C(F)(F)C(F)(F)C(F)(F)C(F)(F)C(F)(F)C(F)(F)CO 0.467 µM, OCCC(F)(F)C(F)(F)C(F)(F)C(F)(F)C(F)(F)C(F)(F)F 50.2 µM, OCC(F)(F)C(F)(F)C(F)(F)C(F)(F)C(F)(F)C(F)(F)CO 1.53 µM, FC(F)(F)C(F)(F)C(F)(F)C(F)(F)C(F)(F)C(F)(F)I 4.11 µM, O=P(O)(O)OCCC(F)(F)C(F)(F)C(F)(F)C(F)(F)C(F)(F)C(F)(F)F 9.12 µM, C=CC(=O)OCC(F)(F)C(F)(F)C(F)(F)C(F)(F)C(F)(F)C(F)(F)C(F)(F)C(F)F 37.5 µM

outcome, inactive:
NC(=O)C(F)(F)C(F)(F)C(F)(F)C(F)(F)C(F)(F)C(F)(F)C(F)(F)F, OCCC(F)(F)C(F)(F)C(F)(F)C(F)(F)C(F)(F)C(F)(F)C(F)(F)C(F)(F)F, O=C(CC(=O)C(F)(F)C(F)(F)C(F)(F)F)c1cccs1, FC(F)(I)C(F)(F)C(F)(F)C(F)(F)I, N=C(N)C(F)(F)C(F)(F)C(F)(F)C(F)(F)C(F)(F)C(F)(F)C(F)(F)F
